Records with an inconclusive call do not appear. Activity calls are given as the source filed them. Calls follow the shape of the dose curve; as a rule, active = well fitted inhibition curve with a large enough effect; inconclusive = small, poorly fitted or top-dose-only effect; inactive = flat fitted curve, though single readings scatter.
What was measured:
[1] = target: Glutathione peroxidase 1 (Homo sapiens) (UniProt P07203); experiment: Primary qHTS Assay for Inhibitors of Recombinant Selenoprotein Glutathione Peroxidase 1 (GPX1) (AID 1845191); also: nearly all actives have a fitted effect of over 65% in size
In short: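 GPX1 10 nM, GR 100 nM, GSH 1 mM, NADPH 0.5 mM, CHP 0.5 mM (final). 30-min cpd preincubation, RT. Ex340/Em450 read t=0, t=15 min.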

[2] = target: Phospholipid hydroperoxide glutathione peroxidase GPX4 (Homo sapiens) (UniProt P36969); experiment: Primary qHTS Assay for Inhibitors of Recombinant Selenoprotein Glutathione Peroxidase 4 (GPX4) (AID 1845192); also: series mostly up to about 50 µM; % is scaled to controls: 0 for no effect and ±100 for the full control effect; nearly all actives have a fitted effect of over 65% in size
In short: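 qHTS, GR-coupled: GPX4 200 nM + cpd 30 min RT → GSH 1 mM, NADPH 0.5 mM, GR 100 nM → CHP 0.5 mM start; fluor 340/450 at t0 and t15 min; no-enzyme wells as control.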

[3] = target: Luciferin 4-monooxygenase (Photinus pyralis) (UniProt P08659); experiment: Primary firefly luciferase (FLuc) qHTS assay for identification of artifact compounds. (AID 1845220); also: nearly all actives have a fitted effect of over 60% in size;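 as to activity change, negative = inhibition: series mostly up to about 54 µM; plate controls were DMSO vehicle for no effect and no enzyme for full effect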
In short: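 Reaction readout was CCD-imaged luminescence, taken 5 min after adding 10 nM purified firefly enzyme to compound-treated wells holding 10 uM luciferin and ATP in pH 7.6 buffer.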

Chain of Glutathione peroxidase 1 (Homo sapiens) (P07203 whole entry, looked up): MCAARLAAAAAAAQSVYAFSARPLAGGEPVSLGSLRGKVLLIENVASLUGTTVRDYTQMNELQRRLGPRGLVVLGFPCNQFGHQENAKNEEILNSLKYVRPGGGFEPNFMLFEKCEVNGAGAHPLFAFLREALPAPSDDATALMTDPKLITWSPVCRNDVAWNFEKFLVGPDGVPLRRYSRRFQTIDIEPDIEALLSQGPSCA
Chain of Phospholipid hydroperoxide glutathione peroxidase GPX4 (Homo sapiens) (P36969 whole entry, looked up): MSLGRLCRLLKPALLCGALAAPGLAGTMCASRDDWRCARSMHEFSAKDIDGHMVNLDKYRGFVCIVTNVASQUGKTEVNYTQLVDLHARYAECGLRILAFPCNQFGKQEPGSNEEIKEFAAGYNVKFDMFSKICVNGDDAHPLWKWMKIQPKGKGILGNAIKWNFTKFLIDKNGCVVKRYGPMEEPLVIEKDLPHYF

C=C1CCC2(OC1)OC1CC3C4CC=C5CC(O)CC(O[C@@H]6OC[C@@H](O)[C@H](O)[C@H]6O)C5(C)C4CCC3(C)C1(O)C2C (some centres undefined)
inactive: Potency [1] | Potency [2] | Potency [3]

COc1cc(-c2cccc(O)c2)cc2c1OCO2
inactive: Potency [1] | Potency [2] | Potency [3]

C/C=C/C=C/C=C/C(=O)O[C@@H]1[C@@H](OC)C2=C(C(=O)N(C(C)C(=O)O)C2)[C@@]2(C)CCCC(C)(C)[C@H]12 (some centres undefined)
inactive: Potency [1] | Potency [2] | Potency [3]

C/C1=C\C[C@H](O[C@@H]2O[C@H](CO)[C@@H](O)[C@H](O)[C@H]2O)/C(C)=C/[C@H]2OC(=O)[C@H](C)[C@@H]2CC1
inactive: Potency [1] | Potency [2] | Potency [3]

COC1(CC(C)C)NC(=O)C(O)(Cc2ccccc2)NC1=O (centres undefined)
inactive: Potency [1] | Potency [2] | Potency [3]

CC(C)C1=CCC(C)(O)C(OC2OC(CO)C(O)C(O)C2O)C1 (centres undefined)
inactive: Potency [1] | Potency [2] | Potency [3]

O=C(Nc1cccnn1)N1CCC(=Cc2cccc(Oc3ccc(C(F)(F)F)cn3)c2)CC1
inactive: Potency [1] | Potency [2] | Potency [3]

C[C@@H]1O[C@@H](O[C@H]2[C@H](O)[C@@H](O)[C@H](OC[C@H]3O[C@@H](OC(=O)[C@]45CCC(C)(C)C[C@H]4C4=CCC6[C@@]7(C)C[C@H](O)[C@H](O[C@@H]8O[C@H](CO)[C@@H](O)[C@H](O)[C@H]8O)[C@@](C)(C(=O)O)C7CC[C@@]6(C)[C@]4(C)CC5)[C@H](O[C@@H]4O[C@H](CO)[C@@H](O)[C@H](O)[C@H]4O)[C@@H](O)[C@@H]3O)O[C@@H]2CO)[C@H](O)[C@H](O)[C@H]1O (some centres undefined)
inactive: outcome [1] inactive [at 9.52 µM] | activity change, negative = inhibition [2] 0.162% [at 9.73 µM] | outcome [3] inactive [at 11.6 µM]
